{"source": "the supplement of paper PMC11732987", "about": "“Enantioselective OTUD7B fragment discovery through chemoproteomics screening and high-throughput optimisation” (Communications Chemistry, 2025)", "assay_in_all_cases": "log2 ratio of Biotin-Ahx-Ub-VS probe labelling (fragment/DMSO); higher = less target engagement (more negative = stronger competition), active = hit call of the paper (q ≤ 0.05, log2 ratio ≤ -1)", "details_in_all_cases": "compound concentration: 200 uM; treatment time: 3 h", "key": {"USP19": {"molecular_target": "T1, USP19 (UniProt O94966)", "T1 sequence (whole entry)": "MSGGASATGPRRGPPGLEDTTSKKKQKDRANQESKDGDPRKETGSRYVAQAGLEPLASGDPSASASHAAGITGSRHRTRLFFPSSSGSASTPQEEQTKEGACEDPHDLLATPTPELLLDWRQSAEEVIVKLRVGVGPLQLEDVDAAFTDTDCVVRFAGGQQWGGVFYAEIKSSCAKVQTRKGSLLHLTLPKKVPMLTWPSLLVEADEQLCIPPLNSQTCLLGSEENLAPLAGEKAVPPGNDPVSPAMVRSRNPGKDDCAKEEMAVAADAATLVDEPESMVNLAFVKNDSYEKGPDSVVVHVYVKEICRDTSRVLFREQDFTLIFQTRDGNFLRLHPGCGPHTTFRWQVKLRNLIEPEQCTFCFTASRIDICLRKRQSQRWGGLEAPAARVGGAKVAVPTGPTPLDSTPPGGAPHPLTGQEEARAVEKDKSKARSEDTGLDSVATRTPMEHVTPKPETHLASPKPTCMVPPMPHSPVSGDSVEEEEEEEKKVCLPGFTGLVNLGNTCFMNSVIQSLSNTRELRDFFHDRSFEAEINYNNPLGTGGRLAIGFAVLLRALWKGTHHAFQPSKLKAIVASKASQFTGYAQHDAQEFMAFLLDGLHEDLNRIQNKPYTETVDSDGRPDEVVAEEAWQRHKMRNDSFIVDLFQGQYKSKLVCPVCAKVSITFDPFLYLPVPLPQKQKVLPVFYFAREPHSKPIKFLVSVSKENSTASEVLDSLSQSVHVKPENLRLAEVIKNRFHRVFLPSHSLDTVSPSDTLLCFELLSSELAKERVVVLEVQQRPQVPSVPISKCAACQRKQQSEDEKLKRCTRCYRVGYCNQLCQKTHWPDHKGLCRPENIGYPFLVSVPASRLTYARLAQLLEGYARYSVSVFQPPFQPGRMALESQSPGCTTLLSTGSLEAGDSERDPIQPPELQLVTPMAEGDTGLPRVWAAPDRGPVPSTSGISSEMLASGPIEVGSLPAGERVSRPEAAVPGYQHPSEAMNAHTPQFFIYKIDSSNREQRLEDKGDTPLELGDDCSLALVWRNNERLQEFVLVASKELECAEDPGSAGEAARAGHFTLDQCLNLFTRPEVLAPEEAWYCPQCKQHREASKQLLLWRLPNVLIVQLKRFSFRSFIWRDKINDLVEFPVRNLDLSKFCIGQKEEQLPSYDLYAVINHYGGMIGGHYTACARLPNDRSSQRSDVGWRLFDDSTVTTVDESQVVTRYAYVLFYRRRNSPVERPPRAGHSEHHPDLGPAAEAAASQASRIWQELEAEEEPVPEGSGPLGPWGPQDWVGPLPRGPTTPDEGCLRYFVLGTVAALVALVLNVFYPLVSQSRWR", "how_it_was_run": "(§1)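 Average log2 ratios of fragment over vehicle were obtained by unpaired t-test from global-median-normalised Spectronaut label-free quantities. Proteins with ≥2 unique peptides were included. HEK293T lysate (495 µg per sample) was treated in triplicate with fragment at 200 µM or vehicle for 3 h, then with Biotin-Ahx-Ub-VS at 0.5 µM final for 1 h, and labelled DUBs were NeutrAvidin-enriched and run by diaPASEF LC-MS/MS.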"}, "USP22": {"molecular_target": "T2, USP22 (UniProt Q9UPT9)", "T2 sequence (whole entry)": "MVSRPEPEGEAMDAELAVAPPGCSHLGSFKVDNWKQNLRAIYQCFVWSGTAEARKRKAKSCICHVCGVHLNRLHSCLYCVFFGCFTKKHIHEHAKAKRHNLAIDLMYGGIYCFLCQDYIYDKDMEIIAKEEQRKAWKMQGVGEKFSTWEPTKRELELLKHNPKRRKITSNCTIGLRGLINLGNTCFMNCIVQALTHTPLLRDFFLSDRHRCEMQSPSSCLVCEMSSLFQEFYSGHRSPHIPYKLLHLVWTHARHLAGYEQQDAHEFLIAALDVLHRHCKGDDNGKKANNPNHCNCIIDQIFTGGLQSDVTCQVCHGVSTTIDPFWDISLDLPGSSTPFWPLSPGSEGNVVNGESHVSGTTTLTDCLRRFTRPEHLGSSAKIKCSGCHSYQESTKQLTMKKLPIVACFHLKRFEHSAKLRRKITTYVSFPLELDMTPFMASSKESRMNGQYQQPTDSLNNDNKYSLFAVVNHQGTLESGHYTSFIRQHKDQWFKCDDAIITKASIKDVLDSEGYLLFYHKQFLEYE", "how_it_was_run": "as §1"}, "USP24": {"molecular_target": "USP24 (UniProt Q9UPU5)", "sequence (Q9UPU5 whole entry)": "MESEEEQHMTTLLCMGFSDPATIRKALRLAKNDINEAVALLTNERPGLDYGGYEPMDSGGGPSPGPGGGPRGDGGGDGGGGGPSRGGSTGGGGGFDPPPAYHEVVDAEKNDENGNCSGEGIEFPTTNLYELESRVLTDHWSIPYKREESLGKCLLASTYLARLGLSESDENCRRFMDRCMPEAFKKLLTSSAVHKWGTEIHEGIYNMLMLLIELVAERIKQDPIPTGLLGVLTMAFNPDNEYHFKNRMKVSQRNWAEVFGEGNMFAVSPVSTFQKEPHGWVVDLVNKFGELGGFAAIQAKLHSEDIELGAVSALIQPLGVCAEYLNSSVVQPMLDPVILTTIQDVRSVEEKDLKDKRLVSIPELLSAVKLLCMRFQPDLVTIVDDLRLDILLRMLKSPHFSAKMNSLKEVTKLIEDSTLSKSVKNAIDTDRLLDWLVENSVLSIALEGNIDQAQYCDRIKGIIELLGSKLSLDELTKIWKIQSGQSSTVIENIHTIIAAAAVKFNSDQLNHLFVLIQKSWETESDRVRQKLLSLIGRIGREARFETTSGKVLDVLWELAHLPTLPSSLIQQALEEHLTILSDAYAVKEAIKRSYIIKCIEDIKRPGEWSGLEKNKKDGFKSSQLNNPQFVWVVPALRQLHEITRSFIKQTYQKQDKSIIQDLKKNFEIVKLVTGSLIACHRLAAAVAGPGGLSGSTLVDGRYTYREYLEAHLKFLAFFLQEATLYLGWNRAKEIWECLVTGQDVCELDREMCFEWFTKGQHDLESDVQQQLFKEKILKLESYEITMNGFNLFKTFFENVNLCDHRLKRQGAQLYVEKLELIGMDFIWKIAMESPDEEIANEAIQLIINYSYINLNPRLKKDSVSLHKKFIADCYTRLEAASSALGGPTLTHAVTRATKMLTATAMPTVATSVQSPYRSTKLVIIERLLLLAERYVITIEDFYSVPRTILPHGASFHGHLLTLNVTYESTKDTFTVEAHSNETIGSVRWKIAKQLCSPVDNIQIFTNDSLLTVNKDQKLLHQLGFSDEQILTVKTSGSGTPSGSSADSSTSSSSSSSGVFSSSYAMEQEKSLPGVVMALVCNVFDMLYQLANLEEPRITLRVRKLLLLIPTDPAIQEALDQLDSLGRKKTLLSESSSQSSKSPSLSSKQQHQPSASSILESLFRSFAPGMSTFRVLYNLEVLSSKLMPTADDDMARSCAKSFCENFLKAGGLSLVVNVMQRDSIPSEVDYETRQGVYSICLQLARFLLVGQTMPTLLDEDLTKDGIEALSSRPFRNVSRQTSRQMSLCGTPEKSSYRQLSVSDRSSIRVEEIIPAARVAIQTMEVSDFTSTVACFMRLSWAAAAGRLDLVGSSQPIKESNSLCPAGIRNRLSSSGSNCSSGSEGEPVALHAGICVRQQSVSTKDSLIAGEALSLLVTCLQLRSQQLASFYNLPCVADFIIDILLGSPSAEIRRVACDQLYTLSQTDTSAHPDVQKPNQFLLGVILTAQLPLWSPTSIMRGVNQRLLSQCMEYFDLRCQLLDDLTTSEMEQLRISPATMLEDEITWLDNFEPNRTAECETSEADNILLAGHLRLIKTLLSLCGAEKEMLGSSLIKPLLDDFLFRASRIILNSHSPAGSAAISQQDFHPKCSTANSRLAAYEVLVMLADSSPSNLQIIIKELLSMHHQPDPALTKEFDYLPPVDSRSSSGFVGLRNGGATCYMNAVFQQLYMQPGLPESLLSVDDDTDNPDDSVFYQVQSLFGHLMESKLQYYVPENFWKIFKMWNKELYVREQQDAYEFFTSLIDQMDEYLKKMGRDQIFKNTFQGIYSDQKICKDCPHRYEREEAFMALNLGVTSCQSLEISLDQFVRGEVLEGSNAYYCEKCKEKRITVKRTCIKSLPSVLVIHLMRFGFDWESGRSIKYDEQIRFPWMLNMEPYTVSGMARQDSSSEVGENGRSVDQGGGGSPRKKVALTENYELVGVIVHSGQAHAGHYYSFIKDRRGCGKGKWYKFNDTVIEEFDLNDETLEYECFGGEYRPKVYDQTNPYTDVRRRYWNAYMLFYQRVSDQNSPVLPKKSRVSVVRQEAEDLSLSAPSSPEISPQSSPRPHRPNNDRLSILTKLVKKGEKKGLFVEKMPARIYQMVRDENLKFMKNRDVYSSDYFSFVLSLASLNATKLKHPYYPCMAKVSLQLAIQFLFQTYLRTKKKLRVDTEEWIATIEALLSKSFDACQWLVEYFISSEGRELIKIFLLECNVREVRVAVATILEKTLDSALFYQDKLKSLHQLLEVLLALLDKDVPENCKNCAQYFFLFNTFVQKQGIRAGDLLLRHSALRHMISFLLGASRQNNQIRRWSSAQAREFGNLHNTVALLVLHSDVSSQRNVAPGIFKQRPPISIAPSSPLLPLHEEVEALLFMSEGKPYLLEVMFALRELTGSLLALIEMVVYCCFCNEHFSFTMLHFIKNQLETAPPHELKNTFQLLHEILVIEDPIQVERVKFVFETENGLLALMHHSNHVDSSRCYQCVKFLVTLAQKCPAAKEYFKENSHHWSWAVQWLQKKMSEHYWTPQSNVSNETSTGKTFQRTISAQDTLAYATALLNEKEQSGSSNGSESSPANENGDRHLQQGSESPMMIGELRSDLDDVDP", "how_it_was_run": "as §1"}, "USP25": {"molecular_target": "T3, USP25 (UniProt Q9UHP3)", "T3 sequence (whole entry)": "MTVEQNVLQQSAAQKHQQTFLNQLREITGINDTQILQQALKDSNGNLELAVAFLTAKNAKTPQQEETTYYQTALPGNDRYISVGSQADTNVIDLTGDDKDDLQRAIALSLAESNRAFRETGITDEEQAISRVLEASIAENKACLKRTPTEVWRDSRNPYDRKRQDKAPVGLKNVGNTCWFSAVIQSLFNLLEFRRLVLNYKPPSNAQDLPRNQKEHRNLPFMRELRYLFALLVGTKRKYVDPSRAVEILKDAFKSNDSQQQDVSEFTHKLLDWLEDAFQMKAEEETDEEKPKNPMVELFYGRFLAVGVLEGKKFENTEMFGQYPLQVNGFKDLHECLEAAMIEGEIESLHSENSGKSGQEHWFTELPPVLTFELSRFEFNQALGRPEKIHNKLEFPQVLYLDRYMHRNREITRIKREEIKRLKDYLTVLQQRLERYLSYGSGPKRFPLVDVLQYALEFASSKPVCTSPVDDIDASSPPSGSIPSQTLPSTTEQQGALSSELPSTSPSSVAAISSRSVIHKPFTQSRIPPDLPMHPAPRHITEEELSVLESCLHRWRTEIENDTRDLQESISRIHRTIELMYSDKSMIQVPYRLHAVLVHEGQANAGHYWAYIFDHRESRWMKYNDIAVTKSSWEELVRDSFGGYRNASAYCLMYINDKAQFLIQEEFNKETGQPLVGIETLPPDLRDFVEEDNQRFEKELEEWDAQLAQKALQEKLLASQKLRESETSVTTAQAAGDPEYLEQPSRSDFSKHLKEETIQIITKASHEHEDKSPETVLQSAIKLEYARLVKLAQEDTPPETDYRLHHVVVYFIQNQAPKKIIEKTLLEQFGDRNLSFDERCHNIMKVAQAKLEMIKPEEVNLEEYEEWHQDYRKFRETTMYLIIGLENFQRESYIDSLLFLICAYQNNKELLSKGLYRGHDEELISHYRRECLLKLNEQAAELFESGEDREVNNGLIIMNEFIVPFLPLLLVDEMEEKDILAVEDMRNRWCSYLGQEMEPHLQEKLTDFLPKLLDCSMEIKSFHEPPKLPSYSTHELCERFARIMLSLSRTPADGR", "how_it_was_run": "as §1"}, "USP28": {"molecular_target": "T4, USP28 (UniProt Q96RU2)", "T4 sequence (whole entry)": "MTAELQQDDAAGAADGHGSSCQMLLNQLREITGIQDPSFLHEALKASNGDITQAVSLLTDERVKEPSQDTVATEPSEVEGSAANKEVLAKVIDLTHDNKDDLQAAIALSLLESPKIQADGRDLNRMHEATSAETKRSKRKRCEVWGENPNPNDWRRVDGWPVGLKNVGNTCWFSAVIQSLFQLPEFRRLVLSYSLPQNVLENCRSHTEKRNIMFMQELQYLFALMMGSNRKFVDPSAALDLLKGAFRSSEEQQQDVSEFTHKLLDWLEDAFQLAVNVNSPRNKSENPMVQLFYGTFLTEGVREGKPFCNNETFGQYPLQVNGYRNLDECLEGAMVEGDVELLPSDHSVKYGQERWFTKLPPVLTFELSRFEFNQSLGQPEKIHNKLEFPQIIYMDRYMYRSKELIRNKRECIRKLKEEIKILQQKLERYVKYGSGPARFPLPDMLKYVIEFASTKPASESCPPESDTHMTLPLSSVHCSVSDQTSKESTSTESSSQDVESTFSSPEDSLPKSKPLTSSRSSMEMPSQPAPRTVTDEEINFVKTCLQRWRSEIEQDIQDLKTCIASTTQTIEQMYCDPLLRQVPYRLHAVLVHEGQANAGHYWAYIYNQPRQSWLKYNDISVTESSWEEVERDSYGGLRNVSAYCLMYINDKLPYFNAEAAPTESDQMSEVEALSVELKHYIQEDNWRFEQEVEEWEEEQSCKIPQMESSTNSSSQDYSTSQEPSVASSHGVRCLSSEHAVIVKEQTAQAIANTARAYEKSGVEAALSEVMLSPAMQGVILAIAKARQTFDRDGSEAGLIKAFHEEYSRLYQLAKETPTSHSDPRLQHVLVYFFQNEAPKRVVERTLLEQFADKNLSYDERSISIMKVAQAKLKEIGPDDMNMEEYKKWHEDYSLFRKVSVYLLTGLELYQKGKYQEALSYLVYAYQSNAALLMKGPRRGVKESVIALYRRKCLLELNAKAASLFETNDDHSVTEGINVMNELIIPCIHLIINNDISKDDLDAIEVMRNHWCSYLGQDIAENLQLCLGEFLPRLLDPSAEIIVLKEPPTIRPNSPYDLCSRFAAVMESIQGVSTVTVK", "how_it_was_run": "as §1"}}, "note": "Values without a mark were called inactive.", "data": [{"smiles": "Cc1ccc(C)c(NC(=O)CCl)c1", "values": [{"measurement": "log2 ratio of Biotin-Ahx-Ub-VS probe labelling", "setting": "USP19", "result": -0.203}, {"measurement": "log2 ratio of Biotin-Ahx-Ub-VS probe labelling", "setting": "USP22", "result": -0.27}, {"measurement": "log2 ratio of Biotin-Ahx-Ub-VS probe labelling", "setting": "USP24", "result": -0.729}, {"measurement": "log2 ratio of Biotin-Ahx-Ub-VS probe labelling", "setting": "USP25", "result": "-1.41 (active)"}, {"measurement": "log2 ratio of Biotin-Ahx-Ub-VS probe labelling", "setting": "USP28", "result": "-1.56 (active)"}]}]}
